Screening results (PubChem)
Compounds with a hit are over-represented: about 2.7% of the library has one in this group of screens.
EWS-Fli inh: EWS/Fli transcriptional activity inhibition; inhibition, % at 12.6 µM; 350,000 compounds, 0.67% hits; AID 651661; A673 NR0B1-luciferase reporter, viability-normalised;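 active = mean inhibition of at least 50% after viability correction, with every replicate also passing that limit; inconclusive = mean reaches 50% but only one of two replicates passes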;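 note: firefly luciferase signal divided by Alamar Blue viability fluorescence both relative to DMSO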
INS-1E GSIS act: primary screen for activators of insulin secretion dependent on glucose, INS-1E cells, GLuc reporter luminescence; INS-1E GLuc reporter insulin secretion, 2-3 h; 370,000 compounds, 0.61% hits; activation, % at 16.6 µM;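 active = lowest replicate activation of at least 40%, so every replicate reaches that level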;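 note: 0% = median of neutral control wells and 100% = median of IBMX positive control wells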
PGC1a acetyl inh: lowers PGC1a acetylation signal in U2OS cells; 350,000 compounds, 0.17% hits; AlphaScreen anti-acetyl-lysine; with virally co-expressed GCN5 acetyltransferase; inhibition, % at 15.6 µM;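 active = every replicate shows inhibition of at least 40%; inconclusive = mean inhibition at least 40% but some replicate below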;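 note: 0% = neutral control wells and 100% = positive control wells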
PAX8 inh HTS: inhibitors of PAX8 transcriptional activity in RMG-I cells. RMG-I TPO-luciferase reporter, SteadyGlo, 24 h. inhibition, % at 12.6 µM. 360,000 compounds, 1.2% hits. AID 652154;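 active = mean replicate inhibition at least 60% with every replicate also reaching 60%; inconclusive = only one of the two criteria is met; inactive = mean below 60% and not all replicates reaching 60%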;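 note: luciferase light reporting Pax8 driven TPO promoter activity; plate controls were median of neutral control wells for no effect and mitoxantrone controls for full effect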
F508del corr: correctors of CFTR F508del function in bronchial epithelial cells | CFBE cells, YFP halide quenching; stimulated with forskolin plus potentiator P3; % fluorescence drop versus neutral controls | 350,000 compounds, 0.36% hits | AID 720511 | activity (quench increase), % at 7.58 µM;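 active = mean added fluorescence quench of at least 8% versus neutral control, with both replicates also reaching 8%; inconclusive = only one of the mean or replicate conditions met; inactive = mean below 8% and not both replicates reaching 8%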;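 note: cells transiently co-express mutant CFTR-F508del with the halide-sensitive YFP; corrector assay measuring rescue of mutant channel to the surface after 24 h compound exposure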
HIV Env fusion: HIV envelope-mediated fusion inhibition; AID 651610; HeLa-JRFL Env/CEM21 cell fusion, luciferase; inhibition, % at 12.3 µM; 360,000 compounds, 1.1% hits;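 active = mean replicate inhibition score of at least 50 and every replicate individually at or above 50; inconclusive = only one of the two criteria met; inactive = mean below 50 and not all replicates reaching 50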;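 note: 0% = plate neutral controls and 100% = maraviroc near 300 nM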
Numbers without * were called inactive; i = inactive; ? = inconclusive; nt = not tested or not shown; [ ] = dose if it differs, or a comment.

SMILES	EWS-Fli inh	INS-1E GSIS act	PGC1a acetyl inh	PAX8 inh HTS	F508del corr	HIV Env fusion
Cc1c(NC(=S)N/C(=N/S(=O)(=O)c2ccc(Cl)cc2)c2ccccc2)c(=O)n(-c2ccccc2)n1C	-4	nt	17	7	2	-16
COc1ccc(/C=N/Nc2cc(C)nc3ccccc23)cc1	10	-16	nt	1	-1	2
CCCN(C)C[C@H]1OCCCC[C@@H](C)Oc2ccc(NC(=O)c3ccccc3)cc2C(=O)N([C@H](C)CO)C[C@H]1C	5	-5	-23	83*	0	-83[16.7 µM]
COc1ccc(S(=O)(=O)N2CC[C@@H]3[C@@H](CO)Nc4ccc(C5=CCCCC5)cc4[C@@H]32)cc1	nt	5	-6	nt	9.0*	nt
CO[C@@H]1CN(C)C(=O)c2cc(NC(=O)NC(C)C)ccc2OC[C@H](C)N(C)C[C@@H]1C	7	-10	-7	nt	2	nt
COc1ccccc1S(=O)(=O)N[C@H]1C=C[C@H](CC(=O)NCc2cc(F)cc(F)c2)O[C@H]1CO	6	1	1	-11	2	-11[16.7 µM]
CC(C(=O)NC(C)(C)C)n1c(-c2ccccc2)nc2ccccc21 (configuration not stated)	-70	nt	nt	-18	-3	-5
O=C(Nc1cccc(F)c1)N1CC(=O)N2[C@H](CO)[C@@H](c3ccc(C#Cc4cccnc4)cc3)[C@H]2C1	nt	-3	7	nt	0	nt
CCCN1C[C@H](C)[C@@H](OC)CN(C)C(=O)c2cc(NC(=O)CC)ccc2OC[C@H]1C	-9	-2	6	nt	-1	nt
C[C@@H]1CN([C@H](C)CO)C(=O)c2cc(N(C)C)ccc2O[C@@H](C)CCCCO[C@H]1CN(C)Cc1ccccc1	2	-2	-9	0	0	-8[16.7 µM]
CCCNC(=O)N1CC2(CN(S(=O)(=O)CC)C2)c2c([nH]c3cc(OC)ccc23)[C@H]1CO	-11	-2	-5	nt	2	nt
O=C(c1cc(Cl)ccc1[N+](=O)[O-])n1cnc2ccccc21	58*	-5	nt	7	nt	2
O=C(c1c(F)c(F)c(F)c(F)c1F)N1CCN(c2cccc(C(F)(F)F)c2)CC1	nt	-26	-9	67*	nt	-58
CCOC(=O)c1cnc(-n2nc(C)cc2C)nc1NC1CCCCC1	nt	nt	-3	nt	nt	105*
CC(=O)N[C@H]1CC[C@H](CC(=O)NCc2ccc(Cl)cc2)O[C@H]1CO	2	2	-2	-5	-2	-17[16.7 µM]
CCCCn1c(N)c(N(CC(C)C)C(=O)c2ccc(S(=O)(=O)N(CC)c3ccccc3)cc2)c(=O)[nH]c1=O	-6	6	-3	-10	1	102*
O=S(=O)(Nc1cccc(-c2cn3cccnc3n2)c1)c1ccc(F)cc1	-21	-4	-4	77*	-3	nt
CN1C(=O)c2cc(NC(=O)c3ccc(C(F)(F)F)cc3)ccc2OC[C@H]2O[C@H](CC(=O)NC3Cc4ccccc4C3)CC[C@@H]21	22	-30	-6	48	-1	30[16.7 µM]
Cc1noc(C)c1NC(=O)Nc1ccc2c(c1)C(=O)N([C@@H](C)CO)C[C@@H](C)[C@H](CN(C)C(=O)Nc1ccc(F)cc1)O2	1	2	-3	-6	-1	14[16.7 µM]
Nc1ccccc1C(=O)N1O[C@@H]2C=C[C@H]1C2	0	7	1	-21	8.6*	-15
Nc1c(S(=O)(=O)c2ccccc2)cnc2c(-c3ccc(F)cc3)cnn12	nt	nt	-13	nt	nt	68*
CC(Oc1ccc2c3c(c(=O)oc2c1)CCCC3)C(=O)NCc1cccnc1 (configuration not stated)	4	48*	nt	9	-3	-16
COc1ccc(/C=C2/CSC/C(=C/c3ccc(OC)c(OC)c3)C2=O)cc1OC	66*	-20	-36	38	-6	i
COc1ccc(CCC(C)NCc2ccc(Cl)c(Cl)c2)cc1 (configuration not stated)	14	0	11	9	-2	81*
O=C(N/C(=C/c1ccccc1)C(=O)N1CCCCC1)c1ccccc1	nt	3	-8	22	3	-23
SMILES	EWS-Fli inh	INS-1E GSIS act	PGC1a acetyl inh	PAX8 inh HTS	F508del corr	HIV Env fusion
CC1CCCCN1C(=O)COC(=O)CSc1ccc(C(N)=O)cc1[N+](=O)[O-] (configuration not stated)	0	45*	-1	11	2	nt
CCOc1ccc(N(CC)C(=O)COc2cc(=O)n(CC)c3ccccc23)cc1	nt	nt	-5	nt	nt	-83
Cc1ccc(S(=O)(=O)Nc2ccc3c(c2)C(=O)N([C@H](C)CO)C[C@@H](C)[C@@H](CN(C)CC2CCCCC2)OCCCC[C@@H](C)O3)cc1	30	-20	-3	88*	0	8[16.7 µM]
CC(C)CC(COCc1cccc(Cl)c1)N1CCN(C(=O)c2cccc(C(F)(F)F)c2)CCC1=O (configuration not stated)	7	-55	-7	13	-4	76*
COc1cccc(NC(=O)c2ccccc2)c1	-91	0	nt	-146	0	-47
C[C@H](CO)N1C[C@H](C)[C@H](CN(C)C(=O)CC2CC2)Oc2ncc(C#CC3(O)CCCC3)cc2C1=O	3	16	-11	nt	-1	-12[16.7 µM]
C[C@H](CO)N1C[C@H](C)[C@@H](CN(C)C(=O)NC2CCCCC2)Oc2c(NC(=O)c3cnccn3)cccc2C1=O	4	11	1	-29	6	-5[16.7 µM]
N#C[C@@H]1[C@H](c2ccccc2C2=CCCCC2)[C@H](CO)N1C(=O)Cc1ccncc1	-6	-16	45*	nt	-2	nt
COc1ccc(/C=C2\SC(=S)N(CCC(=O)Nc3ccc(C(=O)O)cc3)C2=O)cc1	-22	-7	nt	5	-1	-10
COc1ccc(C(=O)N2[C@@H](C(C)C)COc3cc(Br)ccc3S2(=O)=O)cc1	-1	-10	nt	65*	-1	nt
c1ccc(-c2csc3ncnc(NCCN4CCOCC4)c23)cc1	nt	32	16	8	nt	78*
C[C@@H]1CN([C@@H](C)CO)C(=O)c2cc(-c3ccc(F)cc3)cnc2O[C@@H]1CN(C)CC1CC1	1	6	15	nt	-7	1[16.7 µM]
